{"source": "PubChem BioAssay AID485364", "about": "(National Center for Advancing Translational Sciences (NCATS), 2010)", "note": "Screen size: about 360,000 compounds; about 11,000 (3.1%) were called active. Inconclusive results (about 4%) are left out. What follows is part of a selection rich in actives, with near analogues and random picks from the rest. Entries that show only a call come without a potency. A number with no mark means an inactive call. Calls come from the whole dose curve; as a rule, active = well fitted inhibition curve with a large enough effect; inconclusive = small, poorly fitted or top-dose-only effect; inactive = no such curve, though single readings can be large or run the other way. Potency is the fitted concentration of half-maximal effect."}
{"target": "Schistosoma mansoni thioredoxin glutathione reductase (TGR) (UniProt Q962Y6)", "experiment": "qHTS Assay for the Inhibitors of Schistosoma Mansoni Peroxiredoxins; note: nearly all actives have a fitted effect of over 60% in size", "conditions": "purified TGR, DTNB reduction, TNB absorbance 405 nm; series mostly up to 114 µM", "how_it_was_run": "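Kinetic colorimetric format: TGR-catalysed, NADPH-driven DTNB reduction monitored via TNB absorbance. Enzyme dispensed at 20 nM; compound exposure 15 min at room temperature before reaction start.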"}
{"compound": "Cc1ccc(C)c(N2CCN(C(=O)Cc3c(C(=O)O)c(C)cn3C)CC2)c1", "Potency": "inactive"}
{"compound": "Cc1ccc(-n2nc(-c3ccco3)cc2C(=O)NCc2cccnc2)cc1", "Potency": "3.55 µM (active)"}
{"compound": "COC(=O)C1=NN(c2ccccc2)C2C(=O)N(c3ccccc3OC)C(=O)C12", "note": "(stereo not given)", "Potency": "inactive"}
{"compound": "COc1ccc(OC)c(NC(=S)N2CCc3ccccc3C2)c1", "Potency": "inactive"}
{"compound": "Oc1c(C=Nc2cccc3nsnc23)ccc2ccccc12", "Potency": "7.94 µM (active)"}
{"compound": "O=C(CCn1nnc2ccccc21)OCC(=O)c1ccc([N+](=O)[O-])cc1", "Potency": "inactive"}
{"compound": "CCN(CCCNC(=O)c1cc2c(=O)n(CC)c3ccccc3c2s1)Cc1ccccc1", "Potency": "inactive"}
{"compound": "O=C(NC1(C(F)(F)F)N=C(c2ccccc2)N(C2CCCCC2)C1=O)c1ccccc1F", "note": "(stereo not given)", "Potency": "inactive"}
{"compound": "O=C(CSc1ccc(-c2ccc(F)cc2)nn1)Nc1ccc2c(c1)OCCO2", "Potency": "inactive"}
{"compound": "CC(C)Cn1c(C2CC(=O)N(c3ccccc3Cl)C2)nc2ccccc21", "note": "(stereo not given)", "Potency": "inactive"}
{"compound": "CC1CN(S(=O)(=O)c2ccc(C(=O)Nc3sccc3C(N)=O)cc2)CC(C)O1", "note": "(stereo not given)", "Potency": "inactive"}
{"compound": "CC(C)c1ccc(NC(=O)CN(C)S(=O)(=O)c2ccc3c(c2)c(=O)n(C)c(=O)n3C)cc1", "Potency": "inactive"}
{"compound": "CCOc1cccc(NC(=O)c2ccc(F)c(S(=O)(=O)N(CC)c3cccc(C)c3)c2)c1", "Potency": "inactive"}
{"compound": "Cc1cccc(-n2ncc(Cl)c(Cl)c2=O)c1", "Potency": "28.2 µM (active)"}
{"compound": "Cc1cc(C(=O)COC(=O)CNC(=O)c2ccc(F)cc2)c(C)n1Cc1ccco1", "Potency": "inactive"}
{"compound": "Cc1cc(C)c([N+](=O)[O-])cc1-c1ccc(/C=N/NC(=O)c2nonc2N)o1", "Potency": "inactive"}
{"compound": "Cc1ccc(Cl)cc1N1CCN(C(=O)c2cnc3c(-c4ccc(F)cc4)c(C)nn3c2C)CC1", "Potency": "inactive"}
{"compound": "COc1ccc(Cc2nc3ccc(C(=O)NCc4ccccc4Cl)cc3o2)cc1", "Potency": "inactive"}
{"compound": "Cc1ccccc1CNC(=O)CCCn1nc(C)c2sc3ccccc3c2c1=O", "Potency": "inactive"}
{"compound": "CCCCc1nn2c(=O)cc(COC(=O)c3cccc(NC(=O)COc4ccccc4)c3)nc2s1", "Potency": "inactive"}
{"compound": "O=C(NNC1CC(=O)N(c2cccc(Cl)c2)C1=O)c1cccnc1", "note": "(stereo not given)", "Potency": "inactive"}
{"compound": "COc1ccc(N=C2SC(C(=O)Nc3ccc(F)cc3)CC(=O)N2C)cc1", "note": "(stereo not given)", "Potency": "inactive"}
{"compound": "CCc1ccc(NC(=O)CSc2nc3c([nH]c4ccccc43)c(=O)n2-c2cccc(OC)c2)cc1", "Potency": "inactive"}
{"compound": "COC(c1ccccc1)c1nnc(CCC(=O)N2CCN(CCOc3ccccc3)CC2)o1", "note": "(stereo not given)", "activity change, negative = inhibition": "0.259% [at 57.1 µM]"}
{"compound": "COc1ccc(C2CC(c3cccs3)=NN2c2ccc(F)cc2)cc1OC", "note": "(stereo not given)", "Potency": "56.2 µM (active)"}
{"compound": "CCOc1ccccc1NC(=O)Cn1c2ncccc2c(=O)n1-c1ccc(C)c(C)c1", "Potency": "inactive"}
{"compound": "Cc1c(Cl)cccc1NC(=O)N1CCN(C(=O)c2nsc3ccccc23)CC1", "Potency": "inactive"}
{"compound": "O=C(Nc1nnc(C2CC(=O)N(c3ccc(Cl)cc3)C2)s1)c1ccco1", "note": "(stereo not given)", "Potency": "inactive"}
{"compound": "COC(=O)C1=C(c2ccc(F)cc2OCc2ccccc2)C[C@@H]2CC[C@H]1N2C(=O)NCc1ccc(OC)c(OC)c1", "Potency": "inactive"}
{"compound": "Cc1cccc(C(=O)NC(=S)N(C)C2CCCCC2)c1", "Potency": "inactive"}
{"compound": "O=C(Nc1cccnc1)c1cc2cc(Br)ccc2oc1=O", "Potency": "inactive"}
{"compound": "COc1ccc(-c2c3c(=O)n(C)c(=O)n(C)c3cn2NC(C)=O)cc1", "Potency": "inactive"}
{"compound": "COc1cccc(N(CC(=O)NCCSc2ccccn2)S(C)(=O)=O)c1", "Potency": "inactive"}
{"compound": "COc1cccc(NC(=O)CCNS(=O)(=O)c2ccc3c(c2)oc(=O)n3C)c1", "Potency": "inactive"}
{"compound": "O=C(Nc1ncc2c(n1)CC(c1ccco1)CC2=O)c1ccc(Cl)cc1", "note": "(stereo not given)", "Potency": "44.7 µM (active)"}
{"compound": "N#CCCN1CCN(S(=O)(=O)c2ccc(S(=O)(=O)N3CCCC3)cc2)CC1", "Potency": "inactive"}
{"compound": "Cc1cc(C)cc(NC(=O)CCCc2nc(-c3ccccc3Cl)no2)c1", "Potency": "inactive"}
{"compound": "C=C(C)Cn1c(SCC(=O)NCc2ccco2)nc2sc3c(c2c1=O)CCC3", "Potency": "44.7 µM (active)"}
{"compound": "O=C(O)CN1c2cccc3cccc(c23)S1(=O)=O", "Potency": "35.5 µM (active)"}
{"compound": "Cc1cc(C(=O)NC2CCCc3c2cnn3-c2cccc(C)c2C)c(C)o1", "note": "(stereo not given)", "Potency": "35.5 µM (active)"}
{"compound": "CC(=O)c1ccc(NC(=O)CSc2nc(-c3ccccc3F)nc3c2c(=O)n(C)c(=O)n3C)cc1", "Potency": "inactive"}
{"compound": "Cn1nc(-c2ccccc2)c2cc([N+](=O)[O-])ccc21", "Potency": "inactive"}
{"compound": "Cc1cccc(C)c1-n1ncc(C(=O)NCCCN2CCCCC2)c1C1CCN(C(=O)OC(C)(C)C)CC1", "Potency": "inactive"}
{"compound": "COC(=O)c1ccccc1NC(=O)Cc1ccccc1OC", "Potency": "inactive"}
{"compound": "COc1ccc(CCNc2nc(-c3ccc(F)cc3)cc(C(F)(F)F)n2)cc1OC", "Potency": "inactive"}
{"compound": "Cc1nnc(SCC2=C(C(=O)O)N3C(=O)C(NC(=O)Cn4nc(C)c(Cl)c4C)C3SC2)s1", "note": "(stereo not given)", "Potency": "10 µM (active)"}
{"compound": "Oc1ccc(-c2nc3ccc(Cl)cn3c2Nc2ccc3c(c2)OCO3)cc1", "Potency": "inactive"}
{"compound": "COc1ccc(CNC(=O)c2cc3c(=O)[nH]c4ccccc4c3s2)cc1", "Potency": "inactive"}
{"compound": "COc1ccc(CCN2C(=O)N(c3cccc(OC)c3)C(=O)C2CC(=O)Nc2ccccc2)cc1", "note": "(stereo not given)", "Potency": "inactive"}
{"compound": "COC(C(=O)NCc1ccccc1C)c1ccccc1", "note": "(stereo not given)", "Potency": "inactive"}
